Several values for one entry are separate records, joined by “and”; a condition that tells them apart may be missing. Equal entries are not always repeated. This is part of a sample that, as a whole, favours compounds with a hit. Of some 83,000 tested, about 20% had one in any assay.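 Results are percent growth after 48 hours of single-concentration exposure. 100 means growth as in untreated cells, lower positive values show inhibition; negative values down to -100 show cell death.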 Activity calls are given as the source filed them.

For the first assay, the system named is TK-10 renal. Nature of the assay: NCI-60 one-dose screen, 48 h (100 = growth as untreated, 0 = no growth, -100 = all killed). To be noted: 2.5 µM. How it is done: Growth inhibition of the TK-10 human tumor cell line is measured as a screen for anti-cancer activity. Cells are grown in 96 well plates and exposed to the test compound for 48 hours. Compounds are tested at a single concentration, which is 10^-5 M for most compounds. The reported endpoint is percent growth (GI% or GIPRCNT), where numbers from 0 - 100% represent growth inhibition, and numbers from -100% - 0 represent cell death. For example, a value of 40 represents 60% growth inhibition. A value of 0 means no net growth occurred over the course of the experiment. A value of -40 indicates 40% of cells at the beginning of the experiment died by the end of the experiment. A value of -100 means all cells are dead at the end of the experiment.
NCI-60 Human Tumor Cell Lines Screen was performed using the standard one-dose NCI protocol, which is described in more detail at https://dtp.cancer.gov/discovery_development/nci-60/default.htm.
Compounds with GIPRCNT values below 10 were considered active. Activity score was based on GIPRCNT using the following formula: […]
Score is 0 for GIPRCNT values of 100 or above, 50 for GIPRCNT values of 0, and 100 for GIPRCNT values of -100.
`COc1cc(NS(C)(=O)=O)ccc1Nc1c2ccccc2nc2ccccc12`: the growth is 66.1% (inactive).

The same assay, now with this note: 10 µM.
As to `O=C(Nc1cccc(Br)c1)Oc1cccc2cccnc12`, the growth is 118% (inactive).

The assay is the same for the next values; noted with them: 10 µM unless noted.
Take `CCC(CCCN(CC)CCc1ccccc1)OC(=O)c1cc(OC)c(OC)c(OC)c1` (stereo not given): the growth is 72.6% (inactive).

As for `Cc1ccc2nc(-[n+]3cc4ccccc4cc3C)ccc2c1`, the growth was 81.9% (inactive).

`O=C(Nc1cccc(Br)c1)Oc1ccc(Cl)c2cccnc12`: the growth was 170% [100 µM] (inactive).

Consider `N#CSCc1ccc(CSC#N)c(Cl)c1`, for which the growth is 94.3% (inactive).

`COC(=O)c1nc(=S)[nH]c(C(=O)OC)c1C(=O)c1ccccn1`: the growth is 47.6% (inactive).

In the case of `O=C(O)C1C2CC3C(OC(=O)C31)C2Br` (stereo not given), the growth is 88.7% (inactive) and 100% (inactive).

Regarding `Cc1ccc(N=C=C(c2ccccc2)c2ccccc2)cc1`, the growth was 112% (inactive).

In the case of `Cc1ccc2nc(C[n+]3ccc4ccccc4c3)ccc2c1`, the growth was 95% (inactive).

As for `Nc1nc(N)c2c(ccc3c2ccn3Cc2cccc([N+](=O)[O-])c2)n1`, the growth was -92.4% (active).

On to `CC1OC2CC(=O)OC2C2=C1C(=O)c1c(O)cccc1C2=O` (stereo not given), for which the growth is -96.2% (active).

With `Cc1ccc(C(=Nc2ccccc2)N=P(c2ccccc2)(c2ccccc2)c2ccccc2)cc1`, the growth is -23.4% (active).

As to `NC(=S)N/N=C\c1nccc2c(C(F)(F)C(F)(F)C(F)(F)F)cccc12`, the growth was 11.9% (inactive).

For `O=C1N[C@H]2[C@H](CS[C@H]2CCCCC(=O)N(CCP(c2ccccc2)c2ccccc2)CCP(c2ccccc2)c2ccccc2)N1`, the growth is 97.4% (inactive).

Take `CCOC(=O)/C=C/c1ccc([N+](=O)[O-])o1`: the growth is 40.7% (inactive).

Regarding `Cc1cc(N)c2ccccc2[n+]1CCCCCCCCCC[n+]1c(C)cc(N)c2ccccc21`, the growth is 21.1% (inactive) and 35.1% (inactive).

Take `CN(C)C(=O)c1ccc(SC(=S)NCc2ccccc2)cc1`: the growth was -4.78% [100 µM] (active).

For the compound `N#CSCC(=O)c1ccc(Cl)cc1`, the growth is 82.7% (inactive).

With `CCCCCC(CCCCC)C(=O)O`, the growth was 101% (inactive).

For the compound `CNc1ccc(N)cc1`, the growth was 130% (inactive).

On to `Cc1ccnc(NC(c2ccccc2)c2ccc3cccnc3c2O)c1` (stereo not given), for which the growth was 58.3% (inactive).

In the case of `O=C(Nc1ccccc1)c1cc(Cl)ccc1O`, the growth is 53.5% (inactive).

In the case of `CCCCCCCCCCCCCCCCN(CC)CC`, the growth is -89.4% (active).

Take `CCOC(=O)/C(=C\c1ccc(-c2ccccc2)cc1)C(C)=O`: the growth is 86.1% (inactive).

`C=C(Cl)C(=NC(C)(C)C)Nc1ccccc1C`: the growth is 106% (inactive).

For the compound `COc1ccc2nc3cc(Cl)ccc3c(NCCNc3c4ccc(Cl)cc4nc4ccc(OC)cc34)c2c1`, the growth was -92.7% (active).

`CCC(c1cccc(O)c1)C(CC)c1cccc(O)c1` (stereo not given): the growth is 80% (inactive).

Turning to `Cc1c2ccccc2c(C)c2c1ccc1ccccc12`, the growth is 111% (inactive).

Regarding `O=C(O)c1ccc2c3c(ncnc13)-c1ccccc1C2=O`, the growth is 120% (inactive).

Take `CC1(C)CC([P+](c2ccccc2)(c2ccccc2)c2ccccc2)=NN1`: the growth is 56.4% (inactive).

As to `COC(=O)[C@@]12OC[C@]34[C@H]([C@@H](O)[C@@H]1O)[C@@]1(C)[C@H](O)C(=O)C=C(C)[C@@H]1C[C@H]3OC(=O)C(OC(C)=O)[C@@H]24` (stereo not given in full), the growth is -32.7% (active).

`O=C1c2ccccc2C(=O)N1c1ccccc1`: the growth was 117% (inactive).

As for `N#CSCc1ccc(Cl)c(CSC#N)c1`, the growth was 59.5% (inactive).

On to `O=C1C=CC(=O)N1C1c2ccccc2-c2ccccc21`, for which the growth is 51.4% (inactive).

On to `O=[N+]([O-])c1ccc(N=Nc2ccc(O)cc2O)cc1`, for which the growth was 77.9% (inactive).

Take `C[n+]1c(/C=C/c2ccc([N+](=O)[O-])cc2)ccc2ccccc21`: the growth was 112% (inactive).

On to `Oc1ccc(/C=N/NC(=S)Nc2ccccc2)nc1`, for which the growth was 31.2% (inactive).

Still in this assay, the particulars now being: 100 µM.
Turning to `O=C(Nc1cccc(Br)c1)Oc1cccc2cccnc12`, the growth is 112% (inactive).

The assay is the same for the next values; noted with them: 250 µM.
In the case of `COc1cc(NS(C)(=O)=O)ccc1Nc1c2ccccc2nc2ccccc12`, the growth is -95.2% (active) and -100% (active).
